From a collection of fitness landscapes (doi:10.1038/s41467-024-54723-y) come the findings set out here.

In all, about 18,000 sequences were measured (“TetR repression strength (sort-seq, GFP reporter)”: median about 0.23, highest 2% from about 0.68 on). The sample holds the highest values, similar sequences and a random draw of the others, so the mix is not that of the screen.

The target of this test is TetR (class B, Tn10) (UniProt P04483). Description: TetR repression strength (sort-seq, GFP reporter) (relative to tetO2 = 1); higher = stronger repression. As to conditions: E. coli. Summed up: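 Escherichia coli SIG10-MAX cells carried a low-copy plasmid library in which eight operator positions were randomized between a constitutive promoter and sfGFP, and TetR was expressed constitutively. After 5 h of growth at 37 °C in LB with 50 µg/mL chloramphenicol, 10^6 cells were FACS-sorted into 13 fluorescence bins, and each bin was Illumina-sequenced. Repression strength was the top bin index plus one minus the read-weighted mean bin, divided by the value for the unaltered operator. Across three independent transformations, only library members with ≥30 reads in every replicate and a CV ≤0.5 were averaged.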
Chain of TetR (class B, Tn10) (P04483 whole entry): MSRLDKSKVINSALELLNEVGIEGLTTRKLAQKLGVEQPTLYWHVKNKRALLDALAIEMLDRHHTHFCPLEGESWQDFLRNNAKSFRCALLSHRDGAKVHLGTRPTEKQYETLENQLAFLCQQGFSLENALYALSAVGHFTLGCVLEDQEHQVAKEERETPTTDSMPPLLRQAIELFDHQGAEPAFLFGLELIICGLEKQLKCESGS
TCCCTACCAGTCGGAGAGA came in with a TetR repression strength of 0.278.
The result for TCCCTGTCAGTGCTCGAGA reads 0.534; that for TCCCTGGGAGTGTGTGAGA, 0.182; that for TCCCAAATAGTGGGGGAGA, 1.1.
The sequence TCCCACGCAGTAGGTGAGA showed a TetR repression strength of 0.138.
To TCCCATCTAGTGCGTGAGA belongs 0.708; to TCCCCACTAGTTAAGGAGA, 0.225.
In turn, TCCCGGGCAGTAGGCGAGA came in with a TetR repression strength of 1.05.
Sequence TCCCGTGCAGTGCCCGAGA yielded a TetR repression strength of 0.361.
To TCCCAAGTAGTTGGTGAGA belongs 0.774; to TCCCTCGGAGTGGGAGAGA, 0.217; to TCCCAACAAGTGGATGAGA, 0.243.
Turning to TCCCGCAAAGTCAGGGAGA, the TetR repression strength was 0.273.
For the sequence TCCCCGCAAGTTGTTGAGA, the TetR repression strength came to 0.198.
To TCCCGGGAAGTGTGTGAGA belongs 0.177.
To TCCCGGCAAGTTAGTGAGA belongs 0.0764; to TCCCGAGCAGTTGGTGAGA, 0.317; to TCCCTTGGAGTTGAGGAGA, 0.465.
To TCCCTGGCAGTGATAGAGA belongs 0.489.
Sequence TCCCTACCAGTGATTGAGA had a TetR repression strength of 0.511.
On to TCCCAGGGAGTCAGTGAGA, for which the TetR repression strength is 0.319.
With TCCCCGGCAGTGGTGGAGA, the TetR repression strength was 0.25.
The result for TCCCGGCCAGTTAGAGAGA reads 0.129.
The result for TCCCAGGGAGTGGGCGAGA reads 0.312; that for TCCCGGTAAGTGAGAGAGA, 0.502.
TCCCATTCAGTGATAGAGA showed a TetR repression strength of 0.707.
As for TCCCGAATAGTGAGGGAGA, the TetR repression strength came out at 0.127.
TCCCGTTGAGTGTATGAGA gave a TetR repression strength of 0.181.
TCCCAGCGAGTTACAGAGA returned a TetR repression strength of 0.238.
On to TCCCGACGAGTCGACGAGA, for which the TetR repression strength stood at 0.178.
TCCCATTGAGTGCTTGAGA registered a TetR repression strength of 0.36.
To TCCCTGAGAGTTCGCGAGA belongs 0.0305.
The sequence TCCCTTCGAGTTCTGGAGA displayed a TetR repression strength of 0.328.
The sequence TCCCAGAAAGTCAATGAGA displayed a TetR repression strength of 0.289.
To TCCCGGGTAGTTAGTGAGA belongs 0.166.
TCCCACGTAGTCAATGAGA: the TetR repression strength came out at 0.157.
In the case of TCCCAATCAGTCAAAGAGA, the TetR repression strength amounted to 0.676.
With TCCCGATAAGTGGCTGAGA, the TetR repression strength turned out to be 0.523.
To TCCCTCTGAGTGGGTGAGA belongs 0.195; to TCCCTGTCAGTTACTGAGA, 0.327; to TCCCCCCTAGTACGTGAGA, 0.814.
To TCCCTATCAGTGAGTGAGA belongs 0.79; to TCCCTAGTAGTAGTGGAGA, 0.159.
In turn, TCCCGTGAAGTCGCTGAGA gave a TetR repression strength of 0.168.
Consider TCCCAATCAGTGAGTGAGA, for which the TetR repression strength was 0.701.
The sequence TCCCATATAGTGTACGAGA yielded a TetR repression strength of 0.0769.
The result for TCCCTGGGAGTGACAGAGA reads 0.299; that for TCCCTCATAGTGCTCGAGA, 0.581.
As for TCCCACCGAGTGTTGGAGA, the TetR repression strength came to 0.286.
To TCCCACTCAGTGAGAGAGA belongs 0.514; to TCCCTCTGAGTCGAAGAGA, 0.0537.
Sequence TCCCCTCCAGTGGGGGAGA displayed a TetR repression strength of 0.225.
The result for TCCCTAAAAGTACAGGAGA reads 0.262; that for TCCCGAGCAGTGAGAGAGA, 0.689; that for TCCCTTAAAGTGATCGAGA, 0.207.
In the case of TCCCAGCTAGTGAACGAGA, the TetR repression strength amounted to 0.379.
The result for TCCCATCCAGTCAATGAGA reads 0.0518; that for TCCCTAAGAGTGCTGGAGA, 0.768.
Take TCCCACGGAGTCTGGGAGA: the TetR repression strength came out at 0.0855.
Take TCCCGGTCAGTGAAGGAGA: the TetR repression strength turned out to be 0.236.
TCCCTGCGAGTCGGTGAGA gave a TetR repression strength of 0.245.
As for TCCCACGCAGTAGGGGAGA, the TetR repression strength stood at 0.689.
TCCCTTATAGTGTAGGAGA gave a TetR repression strength of 0.0398.
TCCCGCGGAGTGGTTGAGA registered a TetR repression strength of 0.768.
The result for TCCCGTTCAGTGCTTGAGA reads 0.367; that for TCCCCAACAGTTAGGGAGA, 0.218.
The result for TCCCTTTCAGTGACCGAGA reads 0.946; that for TCCCGTCTAGTTAGTGAGA, 0.719.
The result for TCCCTTGCAGTGTACGAGA reads 0.204; that for TCCCTCTCAGTTAGTGAGA, 0.339; that for TCCCGGAAAGTAGGCGAGA, 0.0444.
The sequence TCCCGAGAAGTGCAGGAGA displayed a TetR repression strength of 0.173.
To TCCCGGTCAGTGAGAGAGA belongs 0.591.
